The values that follow come from PubChem BioAssay.

One experiment addresses Albumin (Bos taurus) (UniProt P02769). As to the kind of experiment: compounds binding labelled BSA control protein – biochemical, small-molecule microarray, Alexa647 label, 635/667 nm fluorescence, artefact control for SMM control protein annotation, profiling panel (AID 1118).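 Also: score merges 667 nm emission intensity and signal-to-noise per printed compound spot.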 Particulars: BSA-A647 binding, fluorescence 635 nm, higher = more signal.
Experiment [1] is described as follows: probe aXIP binding to arrayed compounds – biochemical, NeuroSMM set, 635/667 nm fluorescence, primary screen (AID 1119).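 Also: probe is the protein aXip251-270 applied at 1 µg/mL to compound-printed slides; binding of probe to printed compounds measured as 667 nm fluorescence plus signal to noise.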 Particulars: small-molecule microarray, higher = more signal, called active from +8 up or from −8 down.
Experiment [2] in a line: probe aNOTCH3 binding on compound microarray – biochemical, small-molecule microarray, 635/667 nm fluorescence, primary screen (AID 1120).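 Also: probe is a biotin-tagged antibody raised against NOTCH3 rather than NOTCH3 protein; score merges spot fluorescence near 667 nm with spot signal to noise.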 Particulars: higher = more signal.
Experiment [3] is described as follows: probe aNOTCH2 binding on compound microarray – biochemical, small-molecule microarray, 635/667 nm fluorescence, primary screen (AID 1121).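 Also: score merges feature fluorescence read at 667 nm with its signal to noise.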 The following applies: higher = more signal.
For experiment [4], the target named is Carbonic anhydrase 2 (Homo sapiens) (UniProt P00918). As to the kind of experiment: compounds binding carbonic anhydrase 2 – biochemical, small-molecule microarray, Alexa647-labelled CAII, profiling panel (AID 1122). Particulars: CAII-A647 binding fluorescence, higher = more signal.
A short description of experiment [5]: COS7 lysate on small-molecule microarray, probe aHis, 635 nm (AID 1123).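 Also: z-score combines 667nm fluorescence intensity with signal-to-noise per printed compound spot.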 The following applies: COS7 cell lysate, fluorescence, higher = more signal.
Experiment [6] is described as follows: probe aLAP1 signal on lysate-treated microarray – cell lysate, small-molecule microarray, COS7 lysate, primary screen (AID 1124).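 Also: lysate comes from COS7 cells expressing LAP1 and is applied at 0.3 µg/mL; score merges spot fluorescence near 667 nm with signal-to-noise over triplicate slides.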 The following applies: probe aLAP1, fluorescence, higher = more signal.
For the next experiment, the system named is Sam68 (KHDRBS1). Put plainly: compounds binding KHDRBS1 protein – biochemical, small-molecule microarray, 635 nm fluorescence, primary screen (AID 1125).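 Also: score merges 667 nm channel intensity with signal to noise over triplicate slides.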 Particulars: higher = more signal.
Experiment [7] relates to Chordin-like protein 2 (CHRDL2). As to the kind of experiment: compounds binding chordin-like 2 – biochemical, small-molecule microarray, 635 nm fluorescence, primary screen (AID 1126).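 Also: printed compound slides probed with Chrdl2 protein at 4 µg/mL for 1 h at 4 C; score merges 667 nm emission intensity with signal to noise over three replicate slides.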 Particulars: fluorescence 635 nm, higher = more signal.
For experiment [8], the target named is Concanavalin-A (Canavalia ensiformis) (UniProt P02866). Put plainly: compounds binding concanavalin A lectin – biochemical, small-molecule microarray, Alexa647 label, 635 nm, artefact control for SMM control protein annotation, primary screen (AID 1127).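 Also: z combines 667 nm emission intensity with signal-to-noise across three replicate slides.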 Particulars: ConA-A647 binding fluorescence, higher = more signal.
Concanavalin-A (Canavalia ensiformis), sequence (P02866 whole entry, looked up): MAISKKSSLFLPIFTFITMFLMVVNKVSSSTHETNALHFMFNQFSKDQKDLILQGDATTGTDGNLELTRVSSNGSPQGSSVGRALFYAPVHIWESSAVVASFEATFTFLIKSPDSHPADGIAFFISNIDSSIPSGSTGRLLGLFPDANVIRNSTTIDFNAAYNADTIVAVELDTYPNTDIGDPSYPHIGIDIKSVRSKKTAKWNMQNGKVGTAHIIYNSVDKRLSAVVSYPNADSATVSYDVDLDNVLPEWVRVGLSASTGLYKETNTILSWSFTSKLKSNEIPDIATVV

Active and inactive are the calls of the source.

Albumin (Bos taurus), sequence (P02769 whole entry, looked up): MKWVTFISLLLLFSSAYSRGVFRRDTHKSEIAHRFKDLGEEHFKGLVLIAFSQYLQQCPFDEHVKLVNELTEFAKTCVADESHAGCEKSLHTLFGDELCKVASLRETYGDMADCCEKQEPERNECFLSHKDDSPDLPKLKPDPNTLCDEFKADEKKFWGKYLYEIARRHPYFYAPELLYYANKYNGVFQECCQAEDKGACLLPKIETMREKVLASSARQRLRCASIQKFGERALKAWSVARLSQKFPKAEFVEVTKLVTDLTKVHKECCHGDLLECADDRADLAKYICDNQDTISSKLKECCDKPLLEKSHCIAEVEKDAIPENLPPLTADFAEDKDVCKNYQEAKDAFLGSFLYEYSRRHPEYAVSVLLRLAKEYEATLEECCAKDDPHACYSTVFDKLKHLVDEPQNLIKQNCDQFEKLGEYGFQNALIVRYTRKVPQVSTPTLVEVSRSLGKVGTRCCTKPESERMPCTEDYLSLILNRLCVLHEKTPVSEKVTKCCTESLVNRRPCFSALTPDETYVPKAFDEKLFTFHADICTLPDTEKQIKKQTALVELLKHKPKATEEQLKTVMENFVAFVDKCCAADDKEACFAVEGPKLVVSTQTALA

For `C=CC1(C(=O)OC)CC=C(C(=O)OC)CC1` (stereo not given), the composite z-score with Albumin (Bos taurus) is 0.714; in experiment [2], -0.0077; in experiment [3], -0.0661; in experiment [4], 0.613; in [5], 0.732; in experiment [6], 0.872. The composite z-score in the experiment on Sam68 (KHDRBS1) was 0.82; in experiment [7], 0.556; in [8], 0.339. In addition, the composite Z-score in [1] is 0.257 (inactive).

As to `COc1cc2c(cc1OC)CN(C(=O)[C@@H]1[C@H]3C(=O)O[C@H](c4ccccc4)[C@H](c4ccccc4)N3[C@H](c3ccccc3OCCO)[C@@]13C(=O)Nc1ccc(C#CCCO)cc13)CC2`, the composite z-score is 0.641 in the experiment with Albumin (Bos taurus); 0.0556 in [2]; -0.0878 in [3]; 0.402 in experiment [4]; 1.88 in experiment [5]; 0.681 in experiment [6]. The composite z-score was 1.29 with Sam68 (KHDRBS1), 0.352 in experiment [7] and 1.14 in [8]. In addition, the composite Z-score in experiment [1] is 0.252 (inactive).

For the compound `C=CCC(OC(C)=O)[C@@H]1[C@@H](N(Cc2ccc(-c3cccc(C(F)(F)F)c3)o2)C(=O)c2ccc(C)cc2)c2cc(OCCCO)ccc2N1C(=O)Cc1ccc2ccccc2c1` (stereo not given in full), the composite z-score in the experiment with Albumin (Bos taurus) was -0.257; in experiment [2], -0.0702; in experiment [3] it was -0.153; in experiment [4], -0.253; in [5], -0.275; in experiment [6], -0.472. For the same compound, the values for the composite z-score (with Sam68 (KHDRBS1); in [7]; in experiment [8]) were -2.05, 0.264 and -0.594, respectively. For the same compound, the composite Z-score in experiment [1] was 0.421 (inactive).

Consider `C=C(COC)/C(=C/C[C@@H](OC(C)=O)c1ccc(OCCO)cc1)c1cnc2ccccc2c1`, for which the composite z-score in the experiment with Albumin (Bos taurus) is 0.0772; in [2] it was 0.112; in experiment [3], -0.14; in experiment [4] it was 0.913; in experiment [5] it was -0.161; in experiment [6] it was 0.999. The composite z-score in the experiment with Sam68 (KHDRBS1) worked out at 0.74; in experiment [7], 1.41; in experiment [8], 1.14. Further, the composite Z-score in [1] was -0.225 (inactive).

In the case of `O=C1O[C@H](c2ccccc2)[C@H](c2ccccc2)N2[C@H]1[C@@H](C(=O)N1CCCCCCC1)[C@]1(C(=O)Nc3ccc(C#CCCO)cc31)[C@H]2c1ccccc1OCCO`, the composite z-score with Albumin (Bos taurus) was 0.536; in experiment [2], 2.31; in experiment [3], 1.14; in experiment [4], 1.12; in experiment [5], 5.54; in [6], 1.3. For the same compound, the composite z-score in the experiment with Sam68 (KHDRBS1) amounted to 1.35; in experiment [7], 1.7; in experiment [8], 1.21. In experiment [1], the composite Z-score was 10.7 (active).

Turning to `[N-]=[N+]=Nc1ccccc1[C@H]1OC(c2ccc(OCCCO)cc2)=N[C@@]1(CCS(=O)(=O)c1ccccc1)C(=O)NCC(O)CO` (stereo not given in full), the composite z-score is 0.876 with Albumin (Bos taurus); 0.102 in experiment [2]; -0.0984 in experiment [3]; 0.718 in experiment [4]; 3.02 in experiment [5]; 0.261 in [6]. The composite z-score is 1.33 in the experiment with Sam68 (KHDRBS1), -0.907 in experiment [7] and 0.833 in [8]. Also, the composite Z-score in experiment [1] was -0.0683 (inactive).

Turning to `O=C1c2ccccc2[C@](Cc2ccccc2I)(C(=O)NCC(F)(F)F)[C@H](c2ccc(CO)cc2)N1Cc1ccccc1Cl`, the composite z-score in the experiment with Albumin (Bos taurus) is 0.83; in experiment [2], 0.0445; in [3] it was -0.0811; in experiment [4], 0.596; in experiment [5], 2.04; in [6], 1.42. In addition, the composite z-score was 1.29 in the experiment with Sam68 (KHDRBS1), -0.466 in experiment [7] and 1.09 in experiment [8]. In addition, the composite Z-score in experiment [1] is -0.228 (inactive).

On to `O=C1C[C@@](C(=O)NC2CC2)(c2ccc([N+](=O)[O-])cc2)[C@@H](c2ccc(CO)cc2I)N1C1CCCCC1`, for which the composite z-score with Albumin (Bos taurus) was 0.554; in experiment [2] it was 0.0596; in experiment [3] it was -0.14; in experiment [4], 0.452; in experiment [5], 1.77; in experiment [6] it was -0.0328. Moreover, the composite z-score with Sam68 (KHDRBS1) is 1.29; in [7] it was 0.397; in [8], 1.04. For the same compound, the composite Z-score in experiment [1] is 0.142 (inactive).

On to `C=CC[C@]1(C(=O)NCc2ccccc2)N=C(c2ccc(OCCCO)cc2)O[C@H]1c1ccccc1N=[N+]=[N-]`, for which the composite z-score with Albumin (Bos taurus) came to 0.897; in experiment [2], 0.174; in [3], 0.12; in experiment [4], 0.625; in experiment [5] it was 2.68; in [6] it was 0.727. The composite z-score is 1.34 in the experiment on Sam68 (KHDRBS1), -0.567 in experiment [7] and 1.09 in [8]. Also, the composite Z-score in [1] was 1.39 (inactive).

`CN1C(=O)C2C=CC(C(O)C3CC=CCC3)N(N(c3ccccc3)c3ccccc3)C2C1=O` (stereo not given): the composite z-score with Albumin (Bos taurus) was -0.197; in [2], 0.0715; in experiment [3], 0.19; in experiment [4], -0.287; in [5], -0.202; in [6], 0.52. For the same compound, the figures for the composite z-score (in the experiment with Sam68 (KHDRBS1); in [7]; in experiment [8]) were -1.25, 0.774 and -0.372, respectively. In experiment [1], the composite Z-score is 0.0007 (inactive).

`O=C1C2C=CC(C(O)c3cc(C(F)(F)F)cc(C(F)(F)F)c3)N(n3cnnc3)C2C(=O)N1Cc1ccccc1` (stereo not given): the composite z-score with Albumin (Bos taurus) was 0.184; in experiment [2] it was -0.0391; in experiment [3], 0.392; in [4] it was 0.68; in experiment [5], 1.58; in [6] it was -0.0088. Also, the results for the composite z-score (in the experiment with Sam68 (KHDRBS1); in experiment [7]; in [8]) were 0.824, -1.04 and 0.516, respectively. In experiment [1], the composite Z-score is -0.0461 (inactive).

Consider `COC(=O)C(CC#Cc1ccc2c(c1)[C@]1(C(=O)N2)[C@H](C(=O)Nc2nc3ccccc3s2)[C@H]2C(=O)O[C@H](c3ccccc3)[C@H](c3ccccc3)N2[C@@H]1c1ccc(O)cc1)C(=O)OC`, for which the composite z-score with Albumin (Bos taurus) was 0.646; in [2], -0.0431; in [3], -0.0846; in experiment [4], 0.378; in experiment [5] it was 1.96; in [6] it was 0.301. In addition, the composite z-score in the experiment on Sam68 (KHDRBS1) came to 1.3; in experiment [7] it was 0.673; in [8] it was 1.04. Further, the composite Z-score in experiment [1] is 0.298 (inactive).

Regarding `COc1ccc(C#Cc2ccc3c(c2)[C@]2(C(=O)N3)[C@H](C(=O)Nc3nc4ccccc4s3)[C@H]3C(=O)O[C@H](c4ccccc4)[C@H](c4ccccc4)N3[C@@H]2c2ccc(O)cc2)cc1`, the composite z-score with Albumin (Bos taurus) came to 0.835; in experiment [2], 1.29; in experiment [3] it was 0.158; in experiment [4] it was 0.406; in experiment [5], 2.65; in experiment [6], 0.641. In addition, the figures for the composite z-score (in the experiment on Sam68 (KHDRBS1); in [7]; in experiment [8]) were 1.31, 0.172 and 1.12, respectively. Also, the composite Z-score in experiment [1] was 0.257 (inactive).

Regarding `O=C(c1ccccc1)N1C(=O)[C@]2(COC(c3ccc(OCCCO)cc3)=N2)Cc2ccccc21`, the composite z-score with Albumin (Bos taurus) is 0.368; in experiment [2] it was 0.201; in experiment [3] it was -0.0249; in experiment [4] it was 0.566; in [5] it was 3.17; in experiment [6] it was 0.771. The composite z-score with Sam68 (KHDRBS1) was found to be 1.29; in experiment [7], 0.674; in experiment [8] it was 1.16. In addition, the composite Z-score in experiment [1] is 3.03 (inactive).
